Measles inh: inhibitors of measles virus growth in infected cells | infected Vero cells, GFP fluorescence, 64 h; active compounds read low | z-score (no concentration beside the values) | hit rate 0.1% among 33,000 | AID 745; in the data active = z-score below about -3
Numbers without * were called inactive. Many of the other results were omitted from the sample, so hits are more common in it than they were.

What do the screens show for `Cc1ccc(-n2c(C=Cc3cccc(F)c3)nc3ccccc3c2=O)c(C)c1`?
Measles inh: -3.2*

How did Cn1cc(CNC2CCCCC2)c2ccccc21 do in these assays?
Measles inh: -1.2

Results for CCc1ccc(CN2CCN(Cc3ccc(OC)cc3)CC2)cc1 ?
Measles inh: -0.1

How did COc1ccc(C=Cc2nc3ccccc3c(=O)n2-c2ccc(C)cc2C)cc1 do in these assays?
Measles inh: 0.2

What do the screens show for `Cc1ccc(-n2c(C=Cc3ccccc3)nc3ccccc3c2=O)c(C)c1`?
Measles inh: -0.69

Source: PubChem BioAssay (Emory University Molecular Libraries Screening Center)
